Drawing on PubChem BioAssay AID504466 (National Center for Advancing Translational Sciences (NCATS), 2011), this text covers Potency for 27 compounds.

The structures appear in SMILES notation. Screen size: about 330,000 compounds; about 4,200 (1.3%) were called active. A call without a number means that no potency is given here. Inconclusive results (about 6%) are left out. The sample holds actives, similar compounds and a random draw of the others, so the mix is not that of the screen. Calls come from the whole dose curve; as a rule, active = well fitted activation curve with a large enough effect; inconclusive = small, poorly fitted or top-dose-only effect; inactive = no such curve, though single readings can be large or run the other way.
Potency is the fitted concentration of half-maximal effect.

The assay is described as follows: qHTS screen for small molecules that induce genotoxicity in human embryonic kidney (HEK293T) cells expressing luciferase-tagged ELG1. Note: nearly all actives have a fitted effect of over 60% in size. The note with it: HEK293T ELG1-luciferase reporter, luminescence, 16 h; series mostly up to 46 µM. The text has this:
NIH Molecular Libraries Probe Production Network [MLPCN] NIH Chemical Genomics Center [NCGC] MLPCN Grant: 1 R03 MH092164-01 Assay Provider: Kyungjae Myung, NHGRI, NIH Keywords: MLPCN, qHTS, NCGC, genotoxicity, cancer Assay Overview: Cancer cells divide rapidly compared to normal cells in the body. During cell division, cancer cells need to duplicate their genome by DNA replication. The failure of genome duplication leads to cancer cells' death. Therefore, inhibitors of DNA replication could specifically kill cancer cells. Based on this concept, many chemotherapeutic agents were developed and have been used to treat cancer patients. However, there are a limited number of agents available in the clinical setting, and some of those that do exist have low efficacy and severe side effects. Therefore, if we can find the compounds that effectively block DNA replication either by directly damaging DNA or by inhibiting other cellular mechanisms, the options for cancer treatment will be broadened. With this in mind, we developed a quantitative high-throughput ELG1-luciferase reporter gene assay. Since the level of human ELG1 protein is enhanced in response to genetic stresses, increases in luciferase activity can be used to identify compounds that cause genetic stress.
Assay Protocol Summary: For genotoxicity screening, 2,000 cells in 5 uL/well were dispensed into white, solid-bottom 1536-well plates using a solenoid-based dispenser. Following transfer of 23 nL compound or DMSO vehicle by a pin tool, the plates were incubated 16 hr at 37 °C and 5% CO2. 5 ul ONE-Glo (Promega) was then added to each plate and following a 30 min incubation at room temperature, luciferase activity was quantified on a ViewLux CCD-based plate reader.
Background: In qHTS, concentration-response curves come from the screen itself.
With `O=C1CC2(CCCC2)C(=O)N1CN1CCN(S(=O)(=O)c2ccc(F)cc2F)CC1`, the Potency result was “inactive”.

For `CC(=O)Nc1ccc(NC(=O)COC(=O)C2CCC(C(C)(C)C)CC2)cc1` (configuration not stated), the Potency result was “inactive”.

As for `CCOc1ccccc1-c1cc(C(=O)N2CCOCC2)c2ccccc2n1`, the Potency result was “inactive”.

`O=c1c2c(nc3nc[nH]n13)CCC2`: the Potency result is “inactive”.

With `Cc1nnc(NC(=O)c2ccc3nccnc3c2)s1`, the Potency result was “inactive”.

Regarding `Cc1cc(C)cc(NC(=O)N2CCCCCCC2)c1`, the Potency result is “inactive”.

On to `COc1ccc(-c2nc3cnccn3c2NC2CCCCC2)cc1-c1cccc(Cl)c1`, for which the Potency entry was “inactive”.

Regarding `COc1cc(/C=C2\Oc3ccc(C#Cc4ccc(O)cc4)cc3C2=O)cc(OC)c1`, the Potency result was “inactive”.

As to `O=C(CSCc1ccc(Cl)cc1)N1CCCCC1`, the Potency is 8.91 µM (active).

For `Cc1ccc(C(=O)OCC(=O)NCc2cc(C)c(O)c(C)c2)cc1S(=O)(=O)N1CCCCC1`, the Potency entry is “inactive”.

With `C[C@H](CO)N1C[C@H](C)[C@H](CN(C)C(=O)Nc2ccc(C(F)(F)F)cc2)Oc2c(NC(=O)c3ccncc3)cccc2C1=O`, the Potency result is “inactive”.

On to `Cc1ccc(CNC(=O)Cn2cnc3c(NCc4ccccc4)ncnc32)o1`, for which the Potency entry was “inactive”.

With `O=C(NCCCN1CCOCC1)c1cn(-c2ccccc2)nc1-c1ccc(F)cc1`, the Potency result is “inactive”.

In the case of `COc1cccc(-c2cc(C(=O)N3CCN(c4ccccc4OC)CC3)no2)c1`, the Potency result is “inactive”.

`CC1Sc2ccc(C(=O)NCc3ccccc3Cl)cc2NC1=O` (configuration not stated): the Potency result was “inactive”.

For `COc1cc(SC)ccc1C(=O)NNC(=O)C1COc2ccccc2O1` (configuration not stated), the Potency result is “inactive”.

`Cc1ccc(C(=O)Nc2nnc(-c3cccs3)s2)cc1C`: the Potency was 8.2 µM (active).

With `Cc1ccccc1CC1(CO)CCCN(C(=O)c2cc(-c3ccccc3)no2)C1` (configuration not stated), the Potency entry was “inactive”.

Consider `CC(C)(C)OC(=O)N/N=C/c1ccc(C(=O)O)cc1`, for which the Potency entry is “inactive”.

On to `Cc1nccn1CC(=O)N/N=C/c1ccc(O)c(O)c1`, for which the Potency entry is “inactive”.

Consider `O=C(NCCCn1ccnc1)c1cc(-c2ccccc2)on1`, for which the Potency was 14.6 µM (active).

In the case of `O=C(Nc1cccnc1)c1noc2c1CCCCC2`, the Potency was 2.31 µM (active).

On to `O=C(c1ccc(N2CCOCC2)c([N+](=O)[O-])c1)N1CCN(c2ccccc2F)CC1`, for which the Potency entry was “inactive”.

Regarding `COc1ccc(S(=O)(=O)N2CCOCC2)cc1NC(=O)CSc1nnc(NC2CC2)s1`, the Potency entry was “inactive”.

With `O=C(NCc1ccco1)c1sc2cccc(F)c2c1Cl`, the Potency is 18.4 µM (active).

For the compound `CCCN=C1N(C)C[C@@H]2[C@@H]3C(=O)N(Cc4ccccc4)C(=O)[C@@H]3[C@](C)(C(=O)OC)N12`, the Potency entry is “inactive”.

Regarding `COc1ccc(CNC(=O)C[C@H]2C[C@H](C(=O)N3CCOCC3)[C@@]3(CCC4CCCC4)c4[nH]c5ccc(Cl)cc5c4CCN3C2=O)cc1OC`, the Potency result was “inactive”.
